This test has as its target Interleukin-8 (IL8, CXCL8), C-terminal His-tagged (Homo sapiens, UniProt P10145 SEQ:1-72). The test can be described thus: competition; competition TR-FRET; deletion at position 16. Conditions: tags: C-terminal 6xHis (Sino Biological); ssRNA; 2'-F G, 2'-OMe A/C/U, 5' C6NH2, 3' idT. The method, then:
Activity of each of these variants were tested using a time resolved competition TR-FRET assay in which the labeled parent Aptamer 3 was competed with increasing concentrations of unlabeled variants for binding to IL8 (FIG. 14). Briefly, 2-fold dilutions of thermally equilibrated aptamers were made in TR-FRET Buffer (50 mM MOPS, pH 7.4, 125 mM NaCl, 5 mM KCl, 50 μM CHAPS, 0.1 mg/mL BSA, 1 mM CaCl₂, and 1 mM MgCl₂). 5 μL of aptamer or control solution was added to 5 μl mix of 10 nM C-terminal His-tagged-IL8, 60 nM ALEXA FLUOR® 647-labeled Aptamer, and 5 nM anti-His-Eu (Perkin Elmer) in a black wall low volume 384 well plate (Greiner). For control, 5 μl of 1000-fold excess of unlabeled parent aptamer or 5 μl TR-FRET buffer alone was added to the mix of ALEXA FLUOR® 647-labeled aptamer, His-IL8, and anti-His-Eu. The plate was covered with a plate seal and subsequently incubated in the dark for 1 hour at room temperature. The plate was read on a Biotek CYTATION™ 5 plate reader. Samples were excited at 330 nm and fluorescent values were collected at 665 nm. Data analysis was performed by subtracting the background value and plotting as percent inhibition, normalized to baseline in the absence of competitor. […]
(In TR-FRET formats the signal depends on donor and acceptor labels being close together.)
UGAUGACGGUAGAUUUGGGUAGAGUGACCGCAUCU returned a binding signal of roughly 5 fold worse than Aptamer 3.

(Values after patent publication US20210230599, “STEM-LOOP COMPOSITIONS AND METHODS FOR INHIBITING INTERLEUKIN-8” (VITRISA THERAPEUTICS, INC., published 2021).)
